About 79,000 compounds went through this panel and 15% of them were active in at least one assay; those are over-represented in the sample as a whole. Unmarked numbers belong to inactive results. Active and inactive are the calls of the source. No stated cut-off is given here; in the data, active means growth inhibition above about 70%; inactive means the rest.
What was measured:
[1] = NCI Yeast Anticancer Drug Screen. Data for the rad50 strain (AID 155);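 further: 0% = growth of vehicle-only cultures of the same strain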; conditions: S. cerevisiae rad50 strain growth inhibition, active compounds read high
Summary of the method: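 Yeast carrying a defined DNA repair defect were exposed to test compounds, and growth was compared with vehicle-treated controls to give percent inhibition.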

[2] = NCI Yeast Anticancer Drug Screen. Data for the mec2-1 strain (AID 157); conditions: S. cerevisiae mec2-1 strain, active compounds read high
Summary of the method: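 Cells of the genetically defined mec2-1 yeast strain are incubated with test compound. Inhibition of growth is calculated against vehicle-treated controls.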

[3] = NCI Yeast Anticancer Drug Screen. Data for the sgs1 mgt1 strain (AID 161);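 further: 0% = growth of cultures given vehicle only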; conditions: S. cerevisiae sgs1 mgt1 strain, active compounds read high
Summary of the method: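 Genetically altered yeast, compound exposure, growth inhibition relative to vehicle.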

[4] = NCI Yeast Anticancer Drug Screen. Data for the cln2 rad14 strain (AID 165);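 further: 0% = growth equal to vehicle treated cultures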; conditions: S. cerevisiae cln2 rad14 strain, active compounds read high
Summary of the method: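 The screen exposed genetically defined yeast (cln2 rad14) to test compounds and scored growth inhibition relative to vehicle-treated controls.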

[5] = NCI Yeast Anticancer Drug Screen. Data for the bub3 strain (AID 167); conditions: S. cerevisiae bub3 mutant strain, active compounds read high
Summary of the method: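 Compounds were applied to a genetically altered yeast strain carrying a cell-cycle control defect. Growth inhibition was scored against vehicle-treated controls.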

[6] = NCI Yeast Anticancer Drug Screen. Data for the mlh1 rad18 strain (AID 175); conditions: S. cerevisiae mlh1 rad18 strain growth inhibition, active compounds read high
Summary of the method: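 Compound-treated yeast growth, normalised to vehicle controls. Strain bears defined DNA repair mutations.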

[7] = at 5.0 µM (retest, dose inferred, filed as 0.5)
[8] = at 50.0 µM (retest, dose inferred, filed as 5.0)

Row | SMILES | growth inhibition [1, 7] | growth inhibition [1, 8] | growth inhibition ([1]; at 50.0 µM) | growth inhibition [2, 7] | growth inhibition [2, 8] | growth inhibition ([2]; at 50.0 µM) | growth inhibition [3, 7] | growth inhibition [3, 8] | growth inhibition ([3]; at 50.0 µM) | growth inhibition [4, 7] | growth inhibition [4, 8] | growth inhibition ([4]; at 50.0 µM) | growth inhibition [5, 7] | growth inhibition [5, 8] | growth inhibition ([5]; at 50.0 µM) | growth inhibition [6, 7] | growth inhibition [6, 8] | growth inhibition ([6]; at 50.0 µM)
1 | CC1(C=O)CCC23COC4(CCC5C6(C)CCC(OC7OCC(OC8OC(CO)C(O)C(OC9OC(CO)C(O)C(O)C9O)C8OC8OCC(O)C(O)C8O)C(O)C7OC7OC(CO)C(O)C(O)C7O)C(C)(C)C6CCC5(C)C4(C)CC2O)C3C1 (centres undefined) | 22% | 93% (active) | 66.8% | 14% | 96% (active) | 85.2% (active) | 9% | 96% (active) | 88.2% (active) | 18% | 94% (active) | 86.2% (active) | 16% | 97% (active) | 87.1% (active) | 22% | 98% (active) | 82.3% (active)
2 | COC(=O)C(=[N+]=[N-])C(=O)c1ccc([N+](=O)[O-])o1 | 32% | 98% (active) | 56.1% | 10% | 99% (active) | 55.5% | 18% | 98% (active) | 51.8% | 8% | 99% (active) | 98.5% (active) | 6% | 99% (active) | 48.5% | 25% | 99% (active) | 98.7% (active)
3 | COc1ccc(C(Cn2ccnc2)Sc2ccc(Cl)c(Cl)c2)cc1 (centres undefined) | 74% (active) | 97% (active) | 92.9% (active) | 60% | 97% (active) | 93.8% (active) | 72% (active) | 97% (active) | 88.7% (active) | 47% | 86% (active) | 90.7% (active) | 76% (active) | 98% (active) | 86.5% (active) | 81% (active) | 96% (active) | 91.3% (active)
4 | OC(CSc1ccccc1)CN1CCN(c2ccc(Cl)cc2)CC1 (centres undefined) | 8% | 73% (active) | 84.2% (active) | 5% | 43% | 25.5% | 6% | 90% (active) | 79% (active) | 9% | 62% | 15.6% | 7% | 76% (active) | 80.8% (active) | 4% | 73% (active) | 59.5%
5 | CCOC(=O)c1cc(CC)sc1NC(=O)CC(C)=O | 42% | 58% | 46% | 35% | 53% | 17.9% | 42% | 56% | 57.2% | 38% | 44% | 59.5% | 44% | 78% (active) | 70.8% (active) | 46% | 71% (active) | 61.1%
6 | OC(c1cc(C23CC4CC(CC(C4)C2)C3)nc2c(Cl)cc(Cl)cc12)C1CCCCN1 (centres undefined) | 99% (active) | 98% (active) | 98.7% (active) | 99% (active) | 99% (active) | 98.8% (active) | 99% (active) | 99% (active) | 68.9% | 99% (active) | 98% (active) | 99.1% (active) | 99% (active) | 98% (active) | 98.5% (active) | 99% (active) | 98% (active) | 98.8% (active)
7 | CCOC(=O)C1C(C(C)C)C2(C#N)C(=N)OC1(C)C2(C#N)C#N (centres undefined) | 15% | 63% | 44.8% | 6% | 53% | 52.2% | 19% | 58% | 49.8% | 6% | 37% | 30.2% | 14% | 62% | 39.5% | 18% | 72% (active) | 42.5%
8 | Oc1ccc2c(c1)CCc1ccccc1-2 | 37% | 98% (active) | 95.6% (active) | 36% | 98% (active) | 75.5% (active) | 11% | 88% (active) | 95.8% (active) | 1% | 98% (active) | 99.2% (active) | 83% (active) | 99% (active) | 98.8% (active) | 75% (active) | 98% (active) | 99.5% (active)
9 | Nc1ccc(C(=O)/C=C/c2ccccc2)cc1 | 6% | 57% | 67.8% | 12% | 58% | 85.3% (active) | 11% | 75% (active) | 78.1% (active) | 4% | 21% | 8.95% | 5% | 81% (active) | 94.5% (active) | 4% | 53% | 96.3% (active)
10 | [Cl-].[Rh+3].c1ccc(-c2ccnc3c2ccc2c(-c4ccccc4)ccnc23)cc1.c1ccc(-c2ccnc3c2ccc2c(-c4ccccc4)ccnc23)cc1.c1ccc(-c2ccnc3c2ccc2c(-c4ccccc4)ccnc23)cc1 | -27% | 65% | 97.1% (active) | -15% | 26% | 88.9% (active) | -10% | 87% (active) | 94.5% (active) | -4% | 43% | 85.7% (active) | -7% | 38% | 90.8% (active) | -12% | 88% (active) | 95.9% (active)
11 | CC(=O)C1Cc2ccccc2C1=O (centres undefined) | 4% | 83% (active) | -9.4% | 3% | 44% | 42.2% | 0% | 91% (active) | 41.1% | 1% | 50% | -13.1% | 3% | 93% (active) | 9% | 4% | 90% (active) | 71.8% (active)
12 | O=C(Nc1ccc(Cl)c(Cl)c1)OCc1ccco1 | 51% | 68% | 91.4% (active) | 38% | 66% | 93% (active) | 47% | 99% (active) | 92.9% (active) | 35% | 90% (active) | 91.7% (active) | 41% | 81% (active) | 93.1% (active) | 48% | 76% (active) | 92% (active)
13 | O=C/C=C/c1ccc([N+](=O)[O-])cc1 | 24% | 98% (active) | 80.4% (active) | 49% | 100% (active) | 83.5% (active) | 18% | 98% (active) | 95.5% (active) | 8% | 98% (active) | 46.7% | 17% | 99% (active) | 95.3% (active) | 72% (active) | 99% (active) | 90.5% (active)
14 | Cc1nnc(N/N=C/c2ccc([N+](=O)[O-])o2)[nH]c1=O | -5% | 36% | 59.1% | 6% | 68% | 65.2% | -2% | 75% (active) | 47.5% | 6% | 42% | 85.2% (active) | -9% | 62% | 81% (active) | 8% | 80% (active) | 71% (active)
15 | O=C(CCl)N1c2ccccc2Sc2c1ccc1ccccc21 | 25% | 90% (active) | 82.7% (active) | 39% | 90% (active) | 63.9% | 47% | 94% (active) | 90.6% (active) | 20% | 69% | 19.8% | 56% | 91% (active) | 72.2% (active) | 46% | 90% (active) | 83.4% (active)
16 | O=Nc1ccc2ccccc2c1O | -3% | 64% | 85.7% (active) | 3% | 88% (active) | 89.8% (active) | -6% | 37% | 86.8% (active) | 25% | 63% | 58.5% | 3% | 93% (active) | 89.5% (active) | 14% | 93% (active) | 84% (active)
17 | C=C(C(N)=O)C(N)C(=O)O (centres undefined) | -5% | 9% | -20.1% | 6% | -2% | 9.85% | -1% | 0% | 13.1% | 9% | 2% | -7.4% | -16% | -2% | 40.5% | 11% | 32% | 7.45%
18 | CCCCCCC1N=C(N)N=C(N)N1c1cccc(Cl)c1 (centres undefined) | 17% | 61% | -25.1% | 10% | 56% | 48.8% | 8% | 55% | 46.4% | 1% | 24% | -53.5% | 34% | 81% (active) | 52.9% | 7% | 98% (active) | 89.6% (active)
19 | c1ccc2sc(SSN3CC4CCC(CC4)C3)nc2c1 | 37% | 91% (active) | 56.6% | 19% | 93% (active) | 80.8% (active) | 75% (active) | 97% (active) | 86.4% (active) | 38% | 89% (active) | 21.6% | 55% | 96% (active) | 83.7% (active) | 19% | 89% (active) | 80.7% (active)
20 | Nc1ccc(-c2ccc(N)c(S(=O)(=O)O)c2)cc1S(=O)(=O)O | 4% | 2% | -11.9% | 4% | 12% | -9% | 5% | 3% | 7.85% | 9% | 24% | 49% | 6% | 15% | 33.2% | 13% | 6% | -21.8%
21 | O=[N+]([O-])c1ccc(C2N(Cc3ccc(Cl)cc3)CCN2Cc2ccc(Cl)cc2)cc1 | 58% | 94% (active) | 82.2% (active) | 48% | 97% (active) | 56.5% | 79% (active) | 100% (active) | 85.8% (active) | 51% | 95% (active) | 64.5% | 78% (active) | 99% (active) | 87.6% (active) | 79% (active) | 98% (active) | 79.8% (active)
22 | O=C1c2ccccc2C(=O)c2c(O)c(Cl)cc(O)c21 | 3% | 20% | 15.9% | 2% | 26% | 1.3% | 7% | 71% (active) | 38.3% | 5% | 9% | -55.6% | 4% | 38% | -2.2% | 6% | 57% | 78% (active)
23 | Oc1ccc(Cl)cc1Cc1cc(Cl)ccc1O | -1% | 99% (active) | 3.65% | -3% | 99% (active) | 10.3% | 0% | 99% (active) | -2.55% | -16% | 99% (active) | 24.6% | -3% | 99% (active) | 16.6% | -5% | 99% (active) | -7.85%

From PubChem BioAssay (NCI)
